A short description of assay [1]: Her2 expression decrease, cell viability multiplex – SKBR3 breast tumor cells, AlphaScreen, ATP viability, primary screen (AID 461;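 active = Her2 level under about 52% in both replicate screens, with viability over 70% of control, limit read from the data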;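 as to Her2 level: lower value means less Her2 protein in the cells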;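 as to viability: percent of carrier control wells set as 100% viability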). Conditions: SKBR3 Her2 protein level, 18-24 h, measured here: SKBR3 viability, ATP luminescence, at 10 µM. (In general: Bead proximity is the source of the signal in Alpha formats.)
Assay [2] concerns the target Receptor tyrosine-protein kinase erbB-2 (Homo sapiens) (UniProt P04626). The description is as above. As to conditions: 18-24 h, at 10 µM, stronger effect = lower value.
Assay [3] can be described thus: reduced viability of SK-BR-3 breast cancer cells – cell-based, 24 h, human, pilot screen (AID 572;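 active = viability at or below 10% of carrier control in both of two separate runs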;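 also: compound exposure lasted between 18 and 24 h rather than exactly 24 h; 100% = carrier-treated control wells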). Conditions: SK-BR-3 viability, CellTiter-Glo luminescence, at 10 µM, stronger effect = lower value.
Assay [4] can be described thus: HUVEC growth inhibition – cell-based, human, primary screen (AID 575;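 active = viability at or below 30% in both replicate assays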;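 also: 100% = median of untreated cell wells with 0.1% DMSO on each plate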). Conditions: HUVEC proliferation, CellTiter-Glo luminescence, 72 h; at 10 µM; stronger effect = lower value.
Assay [5] in a line: H69AR cell proliferation blockers – human, duplicate replicates, primary screen (AID 580;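 active = viability at or under a set limit in both replicates, limit being median viability minus 3 SD, cut at about 48% in these data, passing the limit was not always enough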;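 also: 100% = mean luminescence of untreated wells and 0% = no signal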). Conditions: H69AR lung tumor cells viability, ATP luminescence, 72 h; at 10 µM; stronger effect = lower value.
Assay [6] in a line: MRP1 drug-resistance reversers in H69AR cells – cell-based, doxorubicin co-treatment, pilot screen (AID 601;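 active = viability loss from added drug above about 55%, and viability with drug at most 40%, in both replicates, limit read from the data, passing the limit was not always enough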). Conditions: CellTiter-Glo, 72 h, at 10 µM; for differential viability (reversal): stronger effect = higher value. On the technique in general: Cellular ATP, detected with luciferase, serves as a proxy for viable cell number.
The nature of assay [7]: yeast transport mutant growth inhibition pilot in 384-well plates, post-Golgi transport modulator project (AID 636; in the data active = inhibition above about 31%). Conditions: absorbance 615 nm, about 18 h, stronger effect = higher value.
A short description of assay [8]: growth suppression of yeast trafficking mutant, preliminary HTS, modulators of trafficking downstream of Golgi apparatus project, 1536-format plate, OD 615 nm (AID 637; in the data active = inhibition above about 30%). As to conditions: yeast transport mutant growth, absorbance 615 nm, 18 h; stronger effect = higher value.
The nature of assay [9]: S. cerevisiae growth inhibition in permissive medium (OD615), pilot counter-assay for S. cerevisiae lifespan shortening project, permissive growth control (AID 705;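 active = growth inhibition above 25% in both replicates, a cutoff set 3 SD above the mean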). As to conditions: OD615, 24 h, at 10 µM, stronger effect = higher value.
Assay [10] in a line: S. cerevisiae growth inhibition in restrictive medium, OD615, pilot screen, restrictive growth control, yeast lifespan reduction project (AID 706;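 active = growth inhibition above a set limit, 3 SD over mean compound inhibition, in both replicates, cut at about 43% in these data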;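 also: modified DeaD lifespan yeast strain shifted to restrictive glucose medium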). As to conditions: OD615, 48 h, at 10 µM, stronger effect = higher value.
The nature of assay [11]: doxorubicin toxicity protection in MRP-1 cells – H69AR cells, CellTiter-Glo, duplicate, MRP-1 activator project, pilot screen (AID 807;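 active = viability increase at or above a cutoff of the median across tested compounds plus 3 SD, cut at about 8.5% in these data, passing the limit was not always enough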;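 also: compound pretreatment 18-22 h then 72 h combined with doxorubicin; 0% = doxorubicin alone and 100% = vehicle without doxorubicin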). As to conditions: H69AR viability with doxorubicin, CellTiter-Glo luminescence; at 10 µM; stronger effect = higher value.
The nature of assay [12]: viability of HCT116 without oncogenic beta-catenin – human colon tumor cells, pilot screen (AID 823;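 active = cell viability at or below a set limit in both duplicate runs, the limit being the all-compound median minus 4 SD, cut at about 23% in these data, passing the limit was not always enough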;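 also: 0% = wells killed by 20 µM Hyamine and 100% = untreated DMSO cell wells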). Conditions: HCT116 beta-catenin knockout viability, CellTiter-Glo, 60 h; at 10 µM; stronger effect = lower value.
The nature of assay [13]: viability of PTEN-null HCT116 cells – cell-based, HCT116 clonal line, CellTiter-Glo, pilot screen (AID 824).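 Also: 0% = 20 µM Hyamine control and 100% = vehicle cell control.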 Conditions: HCT116 PTEN-deleted viability, 60 h, at 10 µM, stronger effect = lower value.
A short description of assay [14]: RAM pathway blockade in budding yeast – dse1pr::URA3 reporter, 5-FOA selection, pilot screen (AID 869;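 active = inhibition over a set limit, the all-compound mean plus 3 SD, in both replicate runs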;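 also: 0% = DMSO wells with no growth and 100% = 10 µM 1-NA-PP1 with full growth; RAM network block rescues cells from 5-FOA so hits raise OD615 growth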). Conditions: S. cerevisiae dse1pr::URA3 5-FOA growth, OD615, 2 d; at 10 µM; stronger effect = higher value; strain carries analog-sensitive mutant Cbk1 kinase.
Assay [15] in a line: RAM signaling pathway blockade in yeast – S. cerevisiae, Pdr1DBD-CYC8 efflux-inhibited sensitized strain, primary screen (AID 1298;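 active = RAM network inhibition above 8.4% in each of two replicates, 3 SD over the compound average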;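 also: 0% = DMSO untreated cells without growth and 100% = 10 µM 1-NA-PP1 full growth; higher means more yeast growth rescued from 5-FOA killing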). As to conditions: S. cerevisiae cbk1-as DSE1-URA3 strain, 5-FOA growth OD615, 2 d; at 50 µM; stronger effect = higher value.
The mark [16] stands for this setting: H69AR cells + 2 uM doxorubicin, measured here: viability with 2 uM doxorubicin, stronger effect = lower value.
Setting [17] is: H69AR cells, compound alone cytotoxicity.

Results filed as inconclusive are left out. Active and inactive are the calls of the source.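 The calls were made as follows, unless noted: active = viability at or below 27.92% in each of two runs, the all-compound median minus 4 SD; inconclusive = no clear call, values can overlap the other calls; inactive = the rest.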

Chain of Receptor tyrosine-protein kinase erbB-2 (Homo sapiens) (P04626 whole entry, looked up): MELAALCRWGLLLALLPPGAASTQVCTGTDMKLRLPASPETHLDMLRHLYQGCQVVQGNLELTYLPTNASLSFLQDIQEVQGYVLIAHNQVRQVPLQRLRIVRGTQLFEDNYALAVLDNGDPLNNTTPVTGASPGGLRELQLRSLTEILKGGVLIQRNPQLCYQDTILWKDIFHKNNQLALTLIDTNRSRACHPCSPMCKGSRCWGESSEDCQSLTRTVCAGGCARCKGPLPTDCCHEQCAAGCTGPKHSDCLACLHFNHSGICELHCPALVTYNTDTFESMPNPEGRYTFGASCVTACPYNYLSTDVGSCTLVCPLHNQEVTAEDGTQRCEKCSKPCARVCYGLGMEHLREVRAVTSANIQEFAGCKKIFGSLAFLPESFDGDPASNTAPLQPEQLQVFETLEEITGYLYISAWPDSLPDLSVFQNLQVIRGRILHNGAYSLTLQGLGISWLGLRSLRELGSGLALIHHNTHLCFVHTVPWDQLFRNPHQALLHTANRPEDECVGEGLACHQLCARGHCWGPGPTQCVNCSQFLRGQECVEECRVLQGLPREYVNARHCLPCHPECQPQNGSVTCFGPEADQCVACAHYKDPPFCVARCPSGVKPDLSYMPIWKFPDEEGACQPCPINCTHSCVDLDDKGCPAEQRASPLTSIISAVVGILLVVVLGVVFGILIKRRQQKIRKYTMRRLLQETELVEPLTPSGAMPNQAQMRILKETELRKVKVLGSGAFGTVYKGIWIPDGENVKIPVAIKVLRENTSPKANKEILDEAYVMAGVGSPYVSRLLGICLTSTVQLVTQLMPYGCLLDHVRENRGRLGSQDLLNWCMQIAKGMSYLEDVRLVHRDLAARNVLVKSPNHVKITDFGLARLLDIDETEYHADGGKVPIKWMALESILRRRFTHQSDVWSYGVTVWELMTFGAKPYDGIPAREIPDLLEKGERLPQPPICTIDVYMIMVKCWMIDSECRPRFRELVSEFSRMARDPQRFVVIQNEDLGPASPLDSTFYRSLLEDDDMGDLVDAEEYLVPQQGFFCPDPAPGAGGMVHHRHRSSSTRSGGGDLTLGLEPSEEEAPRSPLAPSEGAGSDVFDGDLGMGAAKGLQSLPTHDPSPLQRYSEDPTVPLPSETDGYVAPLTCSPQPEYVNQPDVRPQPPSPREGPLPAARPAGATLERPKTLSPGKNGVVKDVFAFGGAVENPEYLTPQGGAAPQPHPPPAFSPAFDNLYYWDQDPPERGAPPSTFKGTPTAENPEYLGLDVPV

What is called viability is a read-out of living cells in per cent, often relative to untreated cells. Broadly, the inhibition is the relative decrease from the control value, in per cent. With `N#CCCN1CCN(S(=O)(=O)c2ccc(S(=O)(=O)NC3CCCC3)cc2)CC1`, the viability in assay [1] is 88.5%; in [3], 88.5% (inactive); in [4] it was 99.3% (inactive); in assay [5], 107% (inactive); in assay [6] (setting [16]), 73.1%; in [6] (setting [17]), 107%. Besides, the viability in [12] was 101% (inactive); in assay [13] it was 100% (inactive). For the same compound, the Her2 level in assay [2] is 124% (inactive). The differential viability (reversal) in assay [6] (H69AR cells + 2 uM doxorubicin) is 33.5% (inactive). In addition, the values for the inhibition in [7], in [8] and in [14] were -3.46% (inactive), -8% (inactive) and 2.69% (inactive), respectively. Further, the results for the growth inhibition in assay [9] and in assay [10] were -9.39% (inactive) and -4.06% (inactive), respectively. Besides, the viability increase in assay [11] was -0.87% (inactive). Further, in [15], the RAM network inhibition is 3.21% (inactive).

For `COc1ccc(N2CCN(C(=O)c3c(-c4ccccc4)noc3C)CC2)cc1`, the viability in assay [1] was 91.5%; in assay [3] it was 91.5% (inactive); in assay [4], 94.4% (inactive); in assay [5], 88.1% (inactive); in assay [6] (setting [16]) it was 92.8%; in assay [6] (setting [17]), 88.1%. In addition, the results for the viability in assay [12] and in assay [13] were 94.4% (inactive) and 90.3% (inactive), respectively. In assay [2], the Her2 level is 108% (inactive). Also, the differential viability (reversal) in [6] (H69AR cells + 2 uM doxorubicin) is -4.69% (inactive). For the same compound, the inhibition in assay [7] was 0.51% (inactive); in [8], 4% (inactive); in assay [14], 0.795% (inactive). For the same compound, the growth inhibition in [9] is -9.57% (inactive); in assay [10] it was -10.4% (inactive). For the same compound, the viability increase in [11] is -2.79% (inactive). Moreover, in assay [15], the RAM network inhibition was 4.5% (inactive).

For `CC(C)(NC(=O)N1CCCC1)c1cccc(C(C)(C)NC(=O)N2CCCC2)c1`, the viability in assay [1] was 98%; in assay [3] it was 98% (inactive); in [4], 97.7% (inactive); in [5] it was 95.5% (inactive); in assay [6] (setting [16]), 90.3%; in assay [6] (setting [17]), 95.5%. For the same compound, the viability is 100% (inactive) in [12] and 97.4% (inactive) in [13]. Moreover, in assay [2], the Her2 level is 81.5% (inactive). Also, the differential viability (reversal) in assay [6] (H69AR cells + 2 uM doxorubicin) was 5.27% (inactive). The inhibition in [7] is -4.42% (inactive); in assay [8], -4% (inactive); in assay [14], 0.535% (inactive). Moreover, the growth inhibition in assay [9] was 0.795% (inactive); in assay [10], 3.39% (inactive). Also, in assay [11], the viability increase is -0.99% (inactive). Moreover, the RAM network inhibition in assay [15] was 0.88% (inactive).

Turning to `COC(=O)c1ccccc1NC1c2ccccc2C(=O)N1c1cccnc1` (stereo not given), the viability is 95% in [1]; 95% (inactive) in [3]; 86.9% (inactive) in [4]; 84.7% (inactive) in assay [5]; 85.4% in assay [6] (setting [16]); 84.7% in assay [6] (setting [17]). Also, the viability in [12] was 94.4% (inactive); in assay [13] it was 89.8% (inactive). Further, in [2], the Her2 level was 109% (inactive). Also, the differential viability (reversal) in assay [6] (H69AR cells + 2 uM doxorubicin) is -0.77% (inactive). Further, the values for the inhibition in [7], in assay [8] and in assay [14] were 1.07% (inactive), 0.33% (inactive) and -1.07% (inactive), respectively. Besides, the values for the growth inhibition in assay [9] and in [10] were -16.1% (inactive) and 3.47% (inactive), respectively. The viability increase in assay [11] is -0.86% (inactive). In addition, the RAM network inhibition in assay [15] was 4.8% (inactive).

Regarding `CC1CCN(C(=O)CSc2nnc(Cc3cc(=O)[nH]c(=O)[nH]3)n2-c2ccc(Cl)cc2)CC1`, the viability in assay [1] is 92.5%; in assay [3], 92.5% (inactive); in [4], 101% (inactive); in assay [5], 101% (inactive); in assay [6] (setting [16]), 98.2%; in assay [6] (setting [17]), 101%. Moreover, the viability in [12] was 105% (inactive); in assay [13] it was 100% (inactive). Also, the Her2 level in assay [2] was 117% (inactive). Also, the differential viability (reversal) in assay [6] (H69AR cells + 2 uM doxorubicin) is 2.73% (inactive). For the same compound, the inhibition in assay [7] was -1.54% (inactive); in [8], -4.17% (inactive); in [14], -0.375% (inactive). Besides, the growth inhibition was -17.1% (inactive) in [9] and -15.4% (inactive) in assay [10]. Moreover, in [11], the viability increase is -0.15% (inactive). Further, the RAM network inhibition in [15] was 4.41% (inactive).

The record behind these values is PubChem BioAssay.
